# Screening data from PubChem.
# Mac1 fbg enh: enhancers of human CD11b/CD18 binding to fibrinogen. P05107+P11215. K562 CD11b/CD18 adhesion to fibrinogen, ATPlite luminescence. activation, % at 10 µM. 0.07% of 93,000 active;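 active = 10 µM primary screen giving 50% or more activity, confirmed by 40% or more on retest at that dose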
# CYP2C9 inhib: inhibitors of human CYP2C9 | 20% of 96,000 active | AID 777 | CYP2C9 Supersomes, luciferin-H conversion, luminescence | inhibition, % at 5 µM | P11712;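 active = blocking of liver enzyme CYP2C9 beyond about 50% at 5 µM, limit read from the data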
# CYP2C19 activ: cytochrome P450 2C19 (human) activation. recombinant CYP2C19, luciferin-H EGE luminescence; hits give high values; 0 = fully inhibited enzyme, 1 = untreated enzyme. 96,000 tested, under 10 active. P33261. activation factor at 5 µM;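 active = activation factor of at least 2 at 5 µM in the primary screen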;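 note: 0 = wells with 2.5 mM tranylcypromine and 1 = vehicle-only wells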
# Target sequence (P33261 whole entry, looked up): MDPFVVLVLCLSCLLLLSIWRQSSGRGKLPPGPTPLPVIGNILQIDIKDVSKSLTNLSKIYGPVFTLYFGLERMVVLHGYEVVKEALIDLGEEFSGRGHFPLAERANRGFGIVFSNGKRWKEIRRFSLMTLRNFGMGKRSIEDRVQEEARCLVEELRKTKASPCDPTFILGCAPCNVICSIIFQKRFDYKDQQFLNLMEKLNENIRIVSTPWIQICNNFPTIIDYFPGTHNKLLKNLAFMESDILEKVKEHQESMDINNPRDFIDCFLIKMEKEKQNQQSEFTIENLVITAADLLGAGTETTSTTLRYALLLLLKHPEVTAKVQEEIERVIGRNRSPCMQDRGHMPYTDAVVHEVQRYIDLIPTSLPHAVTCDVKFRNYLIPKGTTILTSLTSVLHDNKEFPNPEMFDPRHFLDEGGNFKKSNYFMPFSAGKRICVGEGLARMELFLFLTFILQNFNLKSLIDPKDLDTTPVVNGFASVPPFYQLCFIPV
# CYP2C19 inh: blocks human cytochrome P450 2C19; P33261; CYP2C19 Supersomes, luciferin-H EGE luminescence, 30 min; inhibition, % at 5 µM; 21% of 96,000 active; AID 778;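 active = CYP2C19 inhibition above a set limit at 5 µM in the primary screen, cut at about 50% in these data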;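 note: plate controls were negative control wells for no effect and 2.5 mM tranylcypromine positive control for full effect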
# CD11b adhes inh: CD11b/CD18-fibrinogen binding inhibition; P05107+P11215; K562 CD11b/CD18 adhesion to fibrinogen, ATPlite luminescence; Mn2+ added to activate the integrin; inhibition, % at 10 µM; 0.54% of 93,000 active; AID 1497;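 active = primary inhibition of 50% or more at 10 µM, then 40% or more on retest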
# CYP2C9 act: activators of human CYP2C9; recombinant CYP2C9, luciferin-H conversion, luminescence; hits give high values; factor 1 = untreated enzyme, 0 = blocked; activation factor at 5 µM; 1.4% of 96,000 active; AID 1024;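 active = activation factor of 2 or more for CYP2C9 at a 5 µM dose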;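 note: 0 = sulfaphenazole-blocked wells and 1 = vehicle-only wells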
# * = called active by the depositor; nt = no result shown. Hits are enriched below; roughly 28% of the tested compounds scored in any of these assays.
SMILES,Mac1 fbg enh,CYP2C9 inhib,CYP2C19 activ,CYP2C19 inh,CD11b adhes inh,CYP2C9 act
Cc1cc(C)n(-c2cc(-n3nc(C)cc3C)ncn2)n1,-1.2,-17.0,0.6,43.3,8.1,1.2
Cn1c(=O)[nH]c(=O)c2c1nc(SCC(O)CO)n2Cc1ccccc1Cl (stereo not drawn),4.5,0.2,1.1,-12.7,-21.6,1
Cc1cc(C(=O)COC(=O)Cn2cnc3c2c(=O)n(C)c(=O)n3C)c(C)n1C,0.9,6.7,1.1,-5.2,-11.5,0.9
c1ccc(-c2n[nH]c(-c3ccccn3)n2)nc1,0.1,13.8,0.3,67.2*,-30.2,0.9
CC(=O)NC(CC(=O)Nc1ccc(S(=O)(=O)N2CCCCC2)cc1)c1ccccc1 (stereo not drawn),0.1,74.0*,0.3,68.7*,-2.7,0.3
CCOC(=O)Cc1csc(NC(=O)COc2ccccc2OC)n1,nt,26.5,0.8,22.1,nt,0.7
COc1ccccc1S(=O)Cc1ccc(C(=O)NC2CCCC2)o1 (stereo not drawn),4.1,54.9*,0.9,13.4,-3.3,0.5
COc1cc(OC)c(NC(=O)CCc2ccccc2)cc1Cl,-2.6,-54.3,0.2,84.0*,-0.4,1.5
O=C(CCc1ccc(S(=O)(=O)N2CCCCC2)cc1)c1nnc(-c2ccccc2)o1,-5.3,41.1,0.3,74.1*,-10.9,0.6
COCCOC(=O)c1c(C)oc2ccc(OCc3cc(C(=O)OC)oc3C)cc12,1.5,55.6*,0.6,43.1,-2.4,0.4
COc1ccccc1CC1(C)NC(=O)N(CC(=O)N2CC(C)OC(C)C2)C1=O (stereo not drawn),0.8,-14.4,0.4,56.7*,-0.1,1.1
CC(=O)Nc1ccc(C(=O)Nc2ccc(S(=O)(=O)N3CCCC3)cc2)cc1,2.4,-19.9,1,2.6,-0.8,1.2
CCc1nc2ccccc2c(C(=O)OCC(=O)NCc2ccco2)c1C,-2.0,47.0,0.4,55.8*,-5.2,0.5
C=CCn1c(SCC(=O)NCc2ccc3c(c2)OCO3)nnc1C1COc2ccccc2O1 (stereo not drawn),0.5,52.8*,0.4,64.7*,-1.2,0.5
CC(=O)Oc1ccc2ccccc2c1C(NC(=O)Cc1ccccc1)c1ccccc1 (stereo not drawn),-2.9,67.1*,0.4,61.2*,11.2,0.3
CCc1ccc(-c2csc3ncn(CC(=O)N4CCOCC4)c(=O)c23)cc1,2.0,2.8,1.1,-5.5,-7.6,1
Cc1cnc(NC(=O)COc2ccccc2)s1,-1.1,33.6,0.3,65.6*,16.3,0.7
COc1ccc(CCCNC(=O)CC#N)cc1OC,1.9,-4.1,1,2.1,5.9,1
CCCc1nc(N)c(C#N)c(-c2ccco2)c1CC,-0.5,50.1*,0.4,58.6*,6.7,0.5
Cc1ccc(NC(=S)N2CCC(c3nc4ccccc4s3)CC2)cc1,2.4,56.7*,0.7,32.2,16.5,0.4
CCn1cc(C(=O)C(F)(F)F)c2ccccc21,nt,-131.4,0.9,6.8,nt,2.3*
Cc1ccccc1S(=O)(=O)Nc1nc2ccccc2nc1N1CCOCC1,1.7,70.5*,1,4.1,-12.9,0.3
CCOC(=O)N1CCC(NS(=O)(=O)c2cc3c(cc2C)NC(=O)CO3)CC1,-3.9,6.8,1,4.9,-12.2,0.9
Cc1cc(Cl)c(S(=O)(=O)NC2CCCC2)cc1OCC(=O)NC1CCCCC1,0.3,44.4,0.5,52.2*,-25.2,0.6
Cc1ccc(C2C3=C(CC(C)(C)CC3=O)Nc3[nH]c(=S)[nH]c(=O)c32)cc1 (stereo not drawn),-1.2,69.7*,0.6,39.7,-2.2,0.3
CC(=O)Nc1ccccc1N(C)S(=O)(=O)c1ccc(C)cc1,4.7,37.8,0.7,28.3,9.4,0.6
CCOC(=O)C1CCCN(C(=O)c2ccco2)C1 (stereo not drawn),-3.2,25.6,0.6,36.7,-14.2,0.7
Cc1ccc(-c2csc(N(CCCN3CCOCC3)C(=O)c3ccco3)n2)cc1,2.2,91.9*,0.1,87.3*,-4.8,0.1
